An excerpt weighted towards active compounds, which were near 4.7% of everything screened.
ALR inh = inhibitors of human sulfhydryl oxidase ALR. P55789. purified ALR, DTT oxidation, H2O2 HRP-luminol luminescence. inhibition, % (test concentration not listed). 3.8% of 290,000 active. AID 485317;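 active = mean replicate inhibition above about 79%, with every replicate also reaching it, limit read from the data; inconclusive = only one of the two criteria met; inactive = mean below limit and not every replicate reaching it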
Target sequence (P55789 whole entry, looked up): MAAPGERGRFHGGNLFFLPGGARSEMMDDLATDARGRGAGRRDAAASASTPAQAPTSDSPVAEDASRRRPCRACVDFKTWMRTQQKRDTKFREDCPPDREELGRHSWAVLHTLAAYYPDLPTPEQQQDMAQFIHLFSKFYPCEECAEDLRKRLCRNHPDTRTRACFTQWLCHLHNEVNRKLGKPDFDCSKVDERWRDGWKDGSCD
eIF4H FP inh = inhibitors of RNA binding by human eIF4H; eIF4H fluorescence polarization binding assay; Q15056; 0.94% of 290,000 active; inhibition, % at 35 µM;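 note: calls also rest on retests at 20 µM and on dose response follow-up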
PABP FP inh = blocks human PABP binding to poly(A) RNA. P11940. fluorescence polarization. inhibition, % at 35 µM. 1% of 290,000 active. AID 2014;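 note: calls also rest on retests at 20 µM and on dose response follow-up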
Efflux pump inh = antifungal efflux pump inhibition, Nile Red retention; S. cerevisiae Candida pump triplex; inhibition, % at 10 µM; 0.44% of 330,000 active; AID 485275;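 active = plate passing quality check with inhibition over a set limit, or well fluorescence over plate mean plus 4 SD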;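 note: Nile Red retained in pooled yeast measured as flow cytometry median fluorescence; higher means more Nile Red kept so more efflux inhibition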
PABP1 MLLE inh = inhibitors of microRNA-mediated deadenylation, human PABP1 MLLE binding. inhibition, % at 20 µM. P11940. 0.36% of 360,000 active. GST-MLLE / FITC-PAM2 fluorescence polarization. AID 588489; in the data active = inhibition above about 35%, passing the limit was not always enough
SUMO HTRF inh = blocks human SUMOylation mediated by UBC9; 0.36% of 290,000 active; P63279; inhibition, % at 35 µM; HTRF SUMOylation assay, SAE1/SAE2 + UBC9, in vitro; AID 2006; in the data active = inhibition above about 50%, passing the limit was not always enough; inconclusive = no clear call, values can overlap the other calls
Target sequence (P63279 whole entry, looked up): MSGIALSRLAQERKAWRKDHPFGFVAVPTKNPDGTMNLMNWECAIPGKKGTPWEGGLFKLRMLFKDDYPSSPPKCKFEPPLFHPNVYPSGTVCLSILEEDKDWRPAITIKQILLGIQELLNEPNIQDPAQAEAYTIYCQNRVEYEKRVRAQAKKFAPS
A number is an active result. Unless noted, the rule behind the calls is not given here.

For Cc1ccc(NC(=O)C(=O)NCCOc2ccc(Cl)cc2)c(C)c1 the results were ALR inh inactive, eIF4H FP inh inactive, PABP FP inh inactive, Efflux pump inh inactive, PABP1 MLLE inh inactive and SUMO HTRF inh inactive.
O=C(CSc1nnc(CNC(=O)c2ccccc2F)o1)Nc1ccc2c(c1)OCCO2 was read as eIF4H FP inh inactive, PABP FP inh inactive, Efflux pump inh inactive, PABP1 MLLE inh 46.7 and SUMO HTRF inh inactive.
Screening CSc1ccc(/C=C/C(=O)N2CCCN(C)CC2)cc1 returned ALR inh 99, eIF4H FP inh inactive, PABP FP inh inconclusive, Efflux pump inh inactive, PABP1 MLLE inh inactive and SUMO HTRF inh inactive.
Screening c1ccc2c(c1)CSc1ccccc1N2 returned ALR inh 98.3, Efflux pump inh inactive and PABP1 MLLE inh inactive.
For Cn1cnc([N+](=O)[O-])c1Sc1ccc(Br)cc1 the results were ALR inh 98.4, eIF4H FP inh inactive, PABP FP inh inactive, Efflux pump inh inactive, PABP1 MLLE inh inactive and SUMO HTRF inh inactive.
CCCCC(C(=O)OCC)C(N)Cc1ccc(F)cc1 (stereo unspecified) was read as ALR inh inactive, eIF4H FP inh inconclusive, PABP FP inh inactive, Efflux pump inh inactive, PABP1 MLLE inh inactive and SUMO HTRF inh 74.0.
Cc1ccc(-c2nc(SCC(=O)N(C)c3c(N)n(Cc4ccccc4)c(=O)[nH]c3=O)n[nH]2)cc1 was read as ALR inh inactive, eIF4H FP inh 105.9, PABP FP inh 52.4, Efflux pump inh inactive, PABP1 MLLE inh inactive and SUMO HTRF inh inactive.
Screening COc1ccccc1CC(=O)Nc1cc(Cl)ccc1O returned ALR inh inactive, eIF4H FP inh inactive, PABP FP inh inactive, Efflux pump inh inactive, PABP1 MLLE inh inactive and SUMO HTRF inh inactive.
`c1ccc(NN=C2c3ccccc3-c3ccccc32)cc1` gave PABP1 MLLE inh inactive.
`Cc1cc(C)cc(C(=O)NCC(=O)OCC(=O)N2c3ccccc3NC(=O)C2(C)C)c1` gave ALR inh inactive, eIF4H FP inh 76, PABP FP inh active, Efflux pump inh inactive, PABP1 MLLE inh inactive and SUMO HTRF inh inactive.
Cc1ccc(S(=O)(=O)NNC(=O)c2ccncc2)cc1 was read as ALR inh inactive, eIF4H FP inh inactive, PABP FP inh inactive, Efflux pump inh inactive, PABP1 MLLE inh inactive and SUMO HTRF inh inactive.
COc1cccc(NC(=O)N2CCCCCC2)c1 was read as ALR inh inactive, eIF4H FP inh inactive, PABP FP inh inactive, Efflux pump inh inactive, PABP1 MLLE inh inactive and SUMO HTRF inh inactive.
`CCCCN(C(=O)CCC(=O)Nc1cc(C)on1)C(C(=O)NC(C)(C)C)c1cccc(OC)c1OC` (stereo unspecified) gave ALR inh inactive, eIF4H FP inh inactive, PABP FP inh inactive, Efflux pump inh inactive, PABP1 MLLE inh inactive and SUMO HTRF inh inactive.
`O=[N+]([O-])c1cccc(CN2C[C@@]34C=C[C@@H](C[C@@H]3S2(=O)=O)O4)c1` gave ALR inh 96, eIF4H FP inh inactive, PABP FP inh inactive, Efflux pump inh inactive, PABP1 MLLE inh inactive and SUMO HTRF inh inactive.
`O=C(CCn1c(=O)c2ccccc2n(Cc2ccccc2)c1=O)NCc1ccc2c(c1)OCO2` gave eIF4H FP inh inactive, PABP FP inh inactive, Efflux pump inh inactive, PABP1 MLLE inh inactive and SUMO HTRF inh inactive.
`c1ccc(Cn2c(SCc3cn4cccnc4n3)nnc2-c2ccco2)cc1` gave ALR inh inactive, eIF4H FP inh inactive, PABP FP inh inactive, Efflux pump inh inactive, PABP1 MLLE inh inactive and SUMO HTRF inh inactive.
For Cc1ccc(-n2c(C)nnc2SCC(=O)N(C)c2c(N)n(Cc3ccccc3)c(=O)[nH]c2=O)cc1 the results were ALR inh inactive, Efflux pump inh inactive and PABP1 MLLE inh inactive.
`O=C1c2ccccc2C(=O)c2c(/C=C/N3CCCCC3)ccnc21` gave PABP1 MLLE inh 43.4.
Cc1cccc2sc(NNC(=O)C3COc4ccccc4O3)nc12 (stereo unspecified) was read as ALR inh 99.8, eIF4H FP inh inactive, PABP FP inh inactive, Efflux pump inh inactive, PABP1 MLLE inh inactive and SUMO HTRF inh inactive.
